# Experimental data from ChEMBL document CHEMBL4513216, “Probing the Open Global Health Chemical Diversity Library for Multistage-Active Starting Points for Next-Generation Antimalarials” (ACS Infect Dis, 2020).
# In all, about 69,000 compounds went through this assay and about 8,600 (12%) showed an effect of 50% or more. The entries come from a sample that favours strong results as a whole.
# Tested on: Plasmodium berghei
# Assay: Screen against P. berghei liver stage (PbLuc), transformed with Luciferase, at 10uM
# Type: functional, HepG2
# Details: tested at 10 uM
row,Compound,INHIBITION [%]
1,Cc1n[nH]cc1CNC(=O)[C@H]1CCCCN1C(=O)OC(C)(C)C,34.1
2,Cc1cc(C(N)=O)ccc1NC(=O)c1nc(N2CCCC2)ncc1Cl,20.1
3,COCc1ccccc1C(=O)N1CCCC1Cn1nc(C)cc1C (stereo unspecified),-72.745
4,CSCCN1C(=O)CC(C)(c2ccc(Br)cc2)C1=O (stereo unspecified),42.1
5,CN1CCCc2c1nc1c(c2N)CCCC1,7.38
6,COc1ccc(CN2CCC3(CC2)C(C(=O)O)CC(=O)N3C)cc1Cl (stereo unspecified),39.9
7,CN(C)C(=O)COC1COC2(CCN(CC3CC3)CC2)C1 (stereo unspecified),37.6
8,COCC1CN(C(=O)c2ccccn2)Cc2nccn2C1 (stereo unspecified),11.5
9,Cc1cc(C)c2cc(CNCCCN3CCOCC3)c(=O)[nH]c2c1,3.91
10,CN(Cc1ccncc1)C1CC2(CCN(c3ncc(F)cn3)CC2)C1,55.5
11,CN1C(=O)CCC12CCCN(C(=O)c1ccncc1F)C2 (stereo unspecified),-12.2
12,CC(C)c1cc(C(=O)N2CCN(c3ccc(F)c(Cl)c3)CC2)n(C)n1,50.8
13,CC(C)(C#N)c1ccccc1CN1CCC(N2CCCC2=O)CC1,57.7
14,O=C(N[C@@H]1C[C@@H]2CC[C@H]1C2)C1(Oc2ccc(Cl)cc2)CCNCC1,9.72
15,CCn1nc(C)c(CN2CCC(c3ccc(C(=O)O)cc3)C2)c1C (stereo unspecified),27.9
16,COc1ccc(CNC(=O)Nc2cccnc2OC)cc1O,9.54
17,CCN(CC)S(=O)(=O)N(C)Cc1ccc2c(c1)OCCO2,-85
18,CNc1cc(C)nc(C2COCCN2CCOc2ccc(F)cc2)n1 (stereo unspecified),-12.625
19,O=C(NCCCNc1ccc(C(F)(F)F)cn1)c1ccc(F)cc1F,-23.9
20,Cc1c(NC(C)C(C)C)cccc1C(=O)NCc1ccnn1C (stereo unspecified),62.7
21,Cc1ccc(N2CCOC(C)(C(=O)N(C)C)C2)nn1 (stereo unspecified),18.3
22,O=C(c1ccc[nH]1)N1C[C@H]2CN(Cc3cccc(F)c3)C(=O)[C@H]2C1,8.53
23,Cc1cccc(CN2CCN3C(=O)NC[C@H]3C2)n1,-27.5
24,Cc1noc([C@@H]2C[C@H](NC(=O)NC3CCCCC3)CN2C)n1,22.2

row,Compound,INHIBITION [%]
1,c1cc(NCc2ccncc2)nc(C2CCCN2)c1 (stereo unspecified),14
2,COCCN(Cc1ccccc1)C(=O)c1cnn(C)c1C,81.5
3,CCCn1cc(NC(=O)c2cccc3cccnc23)ccc1=O,-1.04
4,CC(C)N1CC2(CCCN(c3ccccn3)C2)CCC1=O (stereo unspecified),-9.18
5,Cc1ccc(CC2CCCN2CC(=O)NCc2ccccn2)cc1 (stereo unspecified),28.4
6,Cc1cccc(CN2C[C@@H]3CN(C(=O)[C@H]4CCCO4)C[C@@H]3C2=O)c1,58.2
7,CCOc1cc(Cl)ccc1CNC(=O)c1ccc(=O)n(C)c1,39.3
8,O=C(CCn1ccc2ccccc21)Nc1ccnn1CC1CCOC1 (stereo unspecified),10.1
9,CC1(C)CNC(=O)c2nc(CCN3CCC(C(N)=O)CC3)[nH]c2C1,8.38
10,Cc1nc(CN2C[C@@H]3CN(C(=O)c4ccco4)C[C@@H]3C2=O)cs1,40.4
11,Nc1ccncc1-n1cc(CCO)cn1,33.3
12,COCCS(=O)(=O)NCc1ccc(N(C)C)c(C)c1,2.65
13,COC(=O)CNC(=O)c1cn(Cc2ccccc2F)nn1,82.9
14,O=C(c1ccccn1)N1CCc2c(nc(-c3ccncc3)[nH]c2=O)C1,-12.1
15,CCN(CC1CCOC1)C(=O)c1ccc(N2CCOCC2)c(F)c1 (stereo unspecified),66.2
16,Cc1[nH]ncc1CCCNC(=O)Nc1ccc2c(c1)OC1(CCCC1)O2,70.3
17,NC(=O)c1cc(C2CCCN(CCOc3cccc(F)c3)C2)n[nH]1 (stereo unspecified),43.48
18,COCCNC(=O)[C@H]1CN(Cc2nccs2)C[C@H]2OCC[C@@H]12,-3.19
19,Cc1ncoc1C(=O)N1C[C@H]2CCC[C@@]2(COCC2CCOCC2)C1,44.4
20,CCOCCCNC(=O)CCCC(=O)n1nc(C)c2ccccc21,32.2
21,CCN(CC)S(=O)(=O)NC1CCN(c2ccc(OC)cc2)CC1,12.8
22,Cn1ccnc1S(=O)(=O)C(C(=O)N1CCCCC1)c1ccccc1 (stereo unspecified),28.1
23,CN(C)c1nc2c(c(N(C)Cc3n[nH]c4c3CCCCC4)n1)CCNC2,26.8
24,CNc1cc(CNC(=O)c2ccnc(OC)c2)nc(-c2ccncc2)n1,32.3

row,Compound,INHIBITION [%]
1,Cn1c(CCN2CCN(c3ccc(O)cc3)CC2)nc2ccccc21,61.9
2,CN(Cc1ccco1)[C@@H]1CN(Cc2ccsc2)C[C@@H]2CCCO[C@@H]21,17.5
3,CC(C)CN1CCC(NC(=O)c2ccc(F)cc2F)CC1,31.1
4,Cc1ccc(OCCC(=O)NC(C)c2ccncc2)cc1 (stereo unspecified),41.6
5,CC(NC(=O)NCCC1=CCCCC1)c1nncn1C (stereo unspecified),15.7
6,O=C1NC2(CCN(CC(=O)N3CCOCC3)CC2)Nc2ccccc21,3.5
7,CC(C)c1nc(CN(C)Cc2ccc(O)c(Cl)c2)cs1,17.1
8,CCCc1noc(C2CC(=O)N(Cc3ccccc3)C2)n1 (stereo unspecified),11.1
9,COCC(NC(=O)c1cc(C)n(C)n1)c1cccc(C(F)(F)F)c1 (stereo unspecified),-0.532
10,CN(Cc1ccccc1-n1cccn1)C[C@@H]1CCCN2CCCC[C@H]12,40.7
11,Cc1ccccc1C1CCN(CCNC(=O)CS(C)(=O)=O)C1 (stereo unspecified),36.9
12,CCOCCCC(=O)N(C)C(c1cccc(F)c1)c1ccccn1 (stereo unspecified),-18
13,O=C(N1CCCC1)N1CCO[C@H]2[C@@H](OCc3cccnc3)CC[C@@H]21,-26.5
14,Cc1ncsc1C(=O)NC1CCN(Cc2cccc3c2OCCO3)CC1,33.8
15,CC(C)(C)n1ncc2c(=O)n(CC(=O)NCc3ccccc3Cl)cnc21,71.4
16,O=C(NCCn1ccnc1)N1CCCC1c1ccc2c(c1)OCCO2 (stereo unspecified),-1.25
17,Cc1cc(C)n(C2CCCN(C(=O)c3csc(C4CC4)n3)C2)n1 (stereo unspecified),34.7
18,CN(Cc1cccc(-n2cccn2)c1)C(=O)c1ccnc(N)c1,21.2
19,Cc1cc2c(=O)n3c(nc2s1)CCN(Cc1ccncc1)CC3,58.6
20,O=S(=O)(c1cccs1)N1Cc2nc(CN3CCCCC3)oc2C1,19.5
21,CC(=O)NCC1CCN(Cc2nc(C3CC3)no2)CC1,57.5
22,CC(C)N1CCC(N2CCN(C3CCCCC3)CC2CCO)CC1 (stereo unspecified),22
23,Cc1ccc(S(=O)(=O)N2C[C@H]3C[C@H](NC(=O)c4ccnn4C)[C@H]3C2)cc1,77.9
